Results on 18 sequences are retold here after the supplement of paper PMC6555819.

The assay relates to PPARg:RXRa DBDmut IVT, anti-RXR (DBD mutation: RXRa K156A/R161A, NR concentration 270 nM, RXRa partner concentration 90 nM). In words: PBM binding z-score (relative to random genomic background probes); higher = stronger binding; sequences stand for … in GC…GCGATTGACAGCGTAGAATGAAGG
The method, boiled down: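 Random background probes are the reference for binding z-scores. These scores derive from regression-normalized fluorescence on custom Agilent 4×180K protein-binding microarrays incubated 1 h with ligand-free nuclear receptor dimers. Binding was detected with antibodies against each partner (one per run).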
TCTTGTAGATGAATAGAGGTTAAGAAAGTGCGCT had a PBM binding z-score of 2.5. To AGAATTAGGTTACCAAAGATCAGGGAAACGCTTG belongs 6.61; to ATCTCTAAGTAAAGTTCAGTGAAAGATCGATAGA, 0.19. As for AATAGAGGGTCACTAGGCCAGAGTAGGTACGAAT, the figure is 3.57; as for AGAACGAGGGCACGCTGATTTGATAGCAGAGTAG, 4.06. Consider GGAACGAGGGCAAGTTGATGGCAGAGTTTGATGG, for which the PBM binding z-score amounted to 3.55. Sequence CCTAGTTGGTCAATGTCACACACGCTATAGGTAC returned a PBM binding z-score of 1.5. To TCATTTAGGTAATACAGGTGAAAGTCGGCATCTA belongs 3.53; to CCTTACGGGTTACTGACAGGTTATAGCATTTGGA, 1.04. Take ACTATTCGTTGACTTAGGGCAACCGATACGACGC: the PBM binding z-score is -0.214. To ACCTCTAGGTAAGACTCAGTTCAGTGAAGAACGC belongs 1.32; to CGTCCAAGGTCAATGCTAGGTCAGTGAAAGCATT, 3.41; to ACTATTAGTTGAGACGAGGGCAACCGCTAGGTTG, 0.0597.

For the sequence TCTTGTAGATCAAAAGAGGTTAAGAAAGTGCGCT, the PBM binding z-score came to 1.47. The sequence CGAACGAGGGCATGAGTTGAGAGCAAATGCCGAT yielded a PBM binding z-score of 3.19. As for GCTATTAGTTGAAAGGGCAACCAAATGATTCTCG, the figure is 0.461; as for CAAACTAGGTCAAAGGTCAAAGGCGAGCCAACCA, 8.87. For GCTTGTAGATCAACGTTAAGAAAGACTAAGCTAA, the PBM binding z-score came to 1.51.
